Screens: PubChem, National Center for Advancing Translational Sciences (NCATS)
Pf Dd2 growth: Plasmodium falciparum Dd2 growth inhibition; P. falciparum Dd2 growth, SYBR Green, 72 h; AID 1347417; Potency, µM (series often up to 28.9 µM), actives largely listed as inhibitors; hit rate 4.3% among 120,000; active = well fitted inhibition curve with a large enough effect; note: nearly all actives have a fitted effect of over 65% in size
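Readout: SYBR Green fluorescence, 485 nm excitation, 535 nm emission, after ~16 h lysis at 37C. Before that, Dd2-infected red cells (2.5% hematocrit) grew 72 h with compound, 29 uM top final concentration.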
Hits are given with their value; 0 = inactive; [ ] = another dose, or the depositor's remark. Shown is part of a subset that was picked to be rich in hits.

SMILES	Pf Dd2 growth
Cc1nn(-c2ccccn2)c(C)c1[C@@H]1C=C[C@@H](NC(=O)CC(C)(C)CC(=O)O)C1	0
Cc1ccc(C)c(C(=O)c2c(N)c(-c3nc(-c4ccc5c(c4)OCO5)cs3)c3ccccn23)c1	8.9µM
Cc1cn2nc(C(=O)N3CCC(C)CC3)cc2c(N(C)Cc2ccccc2)n1	11.2µM
CCN(CC)c1ccc(NC(=O)CCS(=O)(=O)c2cccc3nsnc23)c(C)c1	0
O=C(C1CC=CC1)N1C[C@@H](COc2ccncc2)[C@H](c2ccccn2)C1	0
CCOc1ccccc1NC(=O)CN1C(=O)NC(c2ccccc2OCC)C2=C1COC2=O (stereo not given)	0
CC(C)(C)OC(=O)N1CCC(c2c(C(=O)N3CCN(C(=O)c4ccco4)CC3)cnn2-c2ccccc2Cl)CC1	11.2µM
C[S+](=O)([O-])N1CCCC2(C1)C(=NC1CCCCC1)NC(=O)N2c1cccnc1 (stereo not given)	0
CC(C)=CC(=O)N1CC[C@H](NC(=O)Nc2ccc(F)cc2F)[C@H]1C(=O)N[C@H](Cc1ccccc1)C(N)=O	0
COc1ccc(C(=O)N2CCCC(CN3CCOCC3)CC2)cc1 (stereo not given)	0
CCOc1ncccc1Cn1cc(-c2cncnc2)nn1	0
NCc1cccc(-c2ccc(O)cc2)c1	0
COc1ccc(C(=O)NC2CCN(c3cnn(CC4CC4)c(=O)c3)CC2)c(OC)c1	7.94µM
COC(=O)[C@H](Cc1ccc(OC)cc1)NC(=O)[C@@H]1CN(C(=O)NC(C)C)CCN1C(=O)c1cccs1	0
COC(=O)CC1Oc2ccc(F)cc2-n2cc(-c3ccc(Cl)cc3)nc21 (stereo not given)	11µM
CC(C(=O)NCc1cc(F)cc(F)c1)C1CCOCC1 (stereo not given)	0
O=C(Nc1ccc(F)c(Cl)c1)C1CCc2sc(C(=O)N3CCOCC3)cc2C1 (stereo not given)	0
COC(=O)c1ccc(Cl)cc1NC(=O)N1CC(C)Oc2ccccc21 (stereo not given)	0
O=C1NCCCCCCN(C(=O)COc2ccccc2)[C@H]2CCC[C@@H]12	0
CC(C)Cn1nc2n(c1=O)CCN(S(=O)(=O)c1ccc(C(C)(C)C)cc1)CC2	11µM
CC(C)(C)OC(=O)N1CCC(c2c(C(=O)N3CCN(C(=O)c4ccco4)CC3)cnn2-c2ccc(Cl)cc2)CC1	0[5.79 µM]
OCCc1cnc2c(-c3nc(-c4cccnn4)no3)cnn2c1	0
COC(=O)[C@H](Cc1ccc(OC)cc1)NC(=O)[C@@H]1CN(S(C)(=O)=O)CCN1S(=O)(=O)c1ccccc1	0
COc1ccc(N2CCN(CC(O)COc3ccc(C)cc3C)CC2)cc1 (stereo not given)	0
CCc1ccc(NC(=O)C2CCCN2S(=O)(=O)c2cccc3nsnc23)cc1 (stereo not given)	0
SMILES	Pf Dd2 growth
CC(CCc1ccccc1)NC(=O)c1ccc(Cn2ccn3nc4c(c3c2=O)CCCC4)cc1 (stereo not given)	8.9µM
O=C1NC(=NC2CCCC2)C2(CCCN(CC3CC3)C2)N1c1cccnc1 (stereo not given)	0
CCC1Oc2ccc(NC(=O)c3cccc(F)c3)cc2CN(Cc2ccccc2F)C1=O (stereo not given)	0
Cc1ccc(C#N)c(=O)n1CC(=O)Nc1ccccc1C(F)(F)F	0
COC(=O)[C@H](Cc1ccc(OC)cc1)NC(=O)[C@H]1CN(C(=O)Nc2ccccc2)CCN1C(=O)C1CCCCC1	0
CCn1nccc1C(=O)Nc1cccc(-c2nnc3n2CCCC3)c1	8.9µM
Cc1ccc(NC(=O)N2CCC(c3cc(-c4cccc(C)c4)n[nH]3)CC2)cc1	0
CN(C)c1ccc(C(=O)N2CCN(S(C)(=O)=O)[C@H](C(=O)N[C@@H](CC3CCCCC3)C(N)=O)C2)cc1	0
COCC1CN(C)CC12CCN(C(=O)Cc1cccc(F)c1)CC2 (stereo not given)	0
c1ccc(CN2CCNc3cc(Nc4ccc(N5CCOCC5)cc4)ncc3C2)cc1	11µM
Cc1noc(C)c1S(=O)(=O)N(C)Cc1cccc(C(F)(F)F)c1	0
Cc1ccc(CNC(=O)Cn2c(=O)n(Cc3ccccc3)c(=O)c3sc4ccccc4c32)cc1	0
CC(C)COc1cc(=O)n2c(c1C(=O)NC1CCN(C)CC1)CCCCC2	0
COc1ccc(CN2C[C@H]3CN(Cc4ccc(C)cc4)CCN3C2=O)cc1	0
CCNC(=O)N[C@H]1[C@H](O)[C@@H](N(CC)CC)[C@@H]2OC[C@H]1O2	0
O=C(N[C@@H]1CN(Cc2ccc(F)cc2Cl)C[C@H]1CO)C1CCC1	8.9µM
O=C(C1COc2ccccc2O1)N(Cc1cccnc1)c1nc2ccc(Cl)cc2s1 (stereo not given)	0
Cc1ccccc1Nc1nc(-c2cccc(Cl)c2)c2c(n1)-c1ccccc1OC2	0
COc1ccc(C2c3c(oc4ccc(C)cc4c3=O)C(=O)N2CCCN2CCOCC2)cc1OC (stereo not given)	0
CCc1noc(-c2cn(C3CCN(C(=O)c4ccc(C)s4)CC3)nn2)n1	0
Cc1nc(-c2ccccc2)cc([C@H]2CN3CC[C@H]2C[C@@H]3CNC(=O)c2ccco2)n1	0
CC1=C(C(=O)N2CCOC(CCCc3ccccc3)C2)OCCO1 (stereo not given)	0
Cc1nc2ccccc2n1CC(O)COc1ccc(C(=O)O)cc1 (stereo not given)	0
Cc1ccc(C(=O)N2CCc3sc(C(=O)NCc4ccc(F)cc4F)cc3C2)cc1	0
CN(Cc1ccccc1)Cc1cn(C[C@H]2CC3CCN2C[C@@H]3C(=O)NCc2ccccc2)nn1 (stereo not given in full)	0
SMILES	Pf Dd2 growth
CCn1cnnc1-c1nn(C)c2c1CN(C(=O)c1nn(C)c3ccccc13)CC2	0
Cn1nccc1OCc1cn2c(=O)n(C)cc(-c3cccc(C(F)(F)F)c3)c2n1	0
COc1cccc(CCC(=O)N2CCC(C3CCNC3)CC2)c1 (stereo not given)	0
Cc1ccc2nc(C3CCN(Cc4cccs4)CC3)[nH]c(=O)c2c1	0
Cc1ccccc1CCC1CCCN(S(C)(=O)=O)C1 (stereo not given)	0
O=C(COc1ccccc1)N1CCC([C@@H]2CNC[C@H]2CO)CC1	0
O=C(NCc1cccnc1)C1CCc2nnc(-c3ccc(Cl)nc3)n21 (stereo not given)	0
Cc1ccc(NC(=O)c2ccc3c(c2)N(C)C2CCCCCN2C3=O)cc1F (stereo not given)	0
CSc1ccc(-c2cccc(CN)c2)cc1	10µM
O=C(c1ccccc1F)N1CCCC2(C1)NC(=O)N(Cc1ccccc1)C2=O (stereo not given)	0
CCOc1ccc(NCc2cccn2-c2nnc(N3CCC(C(=O)NC(C)c4ccccc4)CC3)s2)cc1 (stereo not given)	0
NC(=O)[C@@H]1CN(C(=O)c2cccc(F)c2)C[C@H]1COc1ccccc1	0
CCN(C(=O)C1CCC(CNS(=O)(=O)c2cccc3nsnc23)CC1)c1ccc(C)c(C)c1 (stereo not given)	4.5µM
COC(=O)[C@H](Cc1ccc(OC)cc1)NC(=O)[C@H]1CN(C(=O)c2ccc(N(C)C)cc2)CCN1C(=O)c1cccs1	0.14µM
CN1C(=O)Cc2ccccc2C1C(=O)NCc1ccc(F)cc1Cl (stereo not given)	0
